Data from the supplement of paper PMC10849652.
Of roughly 8,800 targets only a part is listed; those with a hit were picked by preference. About 0.5% of all pairs of compound and target were hits. A number with no mark means an inactive call.

Tests used:
Assay in all cases: log2 fold change, soluble protein after heating vs DMSO (PISA); higher = thermal stabilisation; K562 lysate, 10 uM; active = over 0.2 and 3.5 SD of the protein, either way, in both replicates (recomputed)
ibrutinib = compound: C=CC(=O)N1CCC[C@@H](n2nc(-c3ccc(Oc4ccccc4)cc3)c3c(N)ncnc32)C1 [ibrutinib]
Method in brief: (§1)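 A 30 min treatment with 10 μM compound was applied to crude K562 extract at 1 mg/mL protein in PBS pH 7.4 with 1 mM MgCl2. Heating for 3 min spanned 48°C-58°C, after which aliquots were pooled, adjusted to 0.5% NP-40 at 4°C and spun at 21,000xg for 90 min. TMTpro 16plex LC-MS/MS of the supernatant, with channel sums equalised, gave values recorded as log-two fold change in thermal stability against solvent controls, from duplicates.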

[1] = compound: CC(=O)c1cnc2ccc(-c3cc(Cl)c(O)c(Cl)c3)nc2c1N[C@H]1CC[C@H](CN(C)C)CC1
Method in brief: as §1

ralimetinib = compound: CC(C)(C)Cn1c(N)nc2ccc(-c3[nH]c(C(C)(C)C)nc3-c3ccc(F)cc3)nc21 [ralimetinib]
Method in brief: as §1

[2] = compound: CC(C)(O)CC(=O)NCCn1ccc2ncnc(Nc3ccc(Oc4cccc(C(F)(F)F)c4)c(Cl)c3)c21
Method in brief: as §1

[3] = compound: CC(C)C1=C2N=C(C=C(N2N=C1)NCC3=CC=CC=C3)NCCCCCCN
Method in brief: as §1

[4] = compound: CC1=C(C(CC(=O)N1)C2=CC=C(C=C2)C(F)(F)F)C(=O)NC3=C(C=C4C(=C3)C=NN4)F
Method in brief: as §1

[5] = compound: CC1=C(C2=C(C=C1)C(=O)C3=CC=CC=C3N2CCCN)C
Method in brief: as §1

[6] = compound: CC1=C(C=C(C=C1)NC(=O)C2=CC(=CC=C2)C(C)(C)C#N)NC3=CC4=C(C=C3)N=CN(C4=O)C
Method in brief: as §1

[7] = compound: CC1=C(C=C(C=C1)NC(=O)C2=CC(=CC=C2)N(C)C)NC(=O)C3=CC=C(C=C3)O
Method in brief: as §1

[8] = compound: CC1=CC=C(C=C1)SC2=C3C=C(SC3=CN=C2)C(=O)N
Method in brief: as §1

vemurafenib = compound: CCCS(=O)(=O)Nc1ccc(F)c(C(=O)c2c[nH]c3ncc(-c4ccc(Cl)cc4)cc23)c1F [vemurafenib]
Method in brief: as §1

[9] = compound: CCCS(=O)(=O)Nc1ccc(F)c(C(=O)c2c[nH]c3ncc(Cl)cc23)c1F
Method in brief: as §1

barasertib = compound: CCN(CCCOc1ccc2c(Nc3cc(CC(=O)Nc4cccc(F)c4)[nH]n3)ncnc2c1)CCOP(=O)(O)O [barasertib]
Method in brief: as §1

[10] = compound: CC[C@@H]1C(=O)N(C)c2cnc(Nc3ccc(C(=O)NC4CCN(C)CC4)cc3OC)nc2N1C1CCCC1
Method in brief: as §1

volasertib = compound: CC[C@@H]1C(=O)N(C)c2cnc(Nc3ccc(C(=O)N[C@H]4CC[C@H](N5CCN(CC6CC6)CC5)CC4)cc3OC)nc2N1C(C)C [volasertib]
Method in brief: as §1

[11] = compound: CCn1c(C(=O)N(C2CC2)C2CC2)cc2c3c(ncn3C)c(Nc3cc(C)n(C)n3)nc21
Method in brief: as §1

[12] = compound: CCn1cc(-c2ccnc3[nH]c(-c4cccc(CN(C)C)c4)cc23)c(-c2ccc(NC(=O)N(C)C)cc2)n1
Method in brief: as §1

[13] = compound: CN1CCC(CNc2ccc3ncc(-c4cccc(OC(F)(F)F)c4)n3n2)CC1
Method in brief: as §1

saracatinib = compound: CN1CCN(CCOc2cc(OC3CCOCC3)c3c(Nc4c(Cl)ccc5c4OCO5)ncnc3c2)CC1 [saracatinib]
Method in brief: as §1

sotrastaurin = compound: CN1CCN(c2nc(C3=C(c4c[nH]c5ccccc45)C(=O)NC3=O)c3ccccc3n2)CC1 [sotrastaurin]
Method in brief: as §1

Sequence of UniProt Q9UHQ1 (Q9UHQ1 whole entry, looked up): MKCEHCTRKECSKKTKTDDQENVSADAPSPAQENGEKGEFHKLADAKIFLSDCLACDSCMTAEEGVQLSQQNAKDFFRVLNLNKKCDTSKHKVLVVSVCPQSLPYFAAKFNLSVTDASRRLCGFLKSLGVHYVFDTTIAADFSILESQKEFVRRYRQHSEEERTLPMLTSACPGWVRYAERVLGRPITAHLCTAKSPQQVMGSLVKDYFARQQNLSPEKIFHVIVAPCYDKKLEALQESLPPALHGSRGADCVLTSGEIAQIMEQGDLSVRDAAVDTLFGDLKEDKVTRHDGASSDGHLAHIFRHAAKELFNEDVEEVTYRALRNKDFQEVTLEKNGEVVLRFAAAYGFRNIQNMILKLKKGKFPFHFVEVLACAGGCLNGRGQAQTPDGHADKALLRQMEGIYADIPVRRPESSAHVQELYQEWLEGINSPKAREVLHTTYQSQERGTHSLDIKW
Sequence of UniProt Q08J23 (Q08J23 whole entry, looked up): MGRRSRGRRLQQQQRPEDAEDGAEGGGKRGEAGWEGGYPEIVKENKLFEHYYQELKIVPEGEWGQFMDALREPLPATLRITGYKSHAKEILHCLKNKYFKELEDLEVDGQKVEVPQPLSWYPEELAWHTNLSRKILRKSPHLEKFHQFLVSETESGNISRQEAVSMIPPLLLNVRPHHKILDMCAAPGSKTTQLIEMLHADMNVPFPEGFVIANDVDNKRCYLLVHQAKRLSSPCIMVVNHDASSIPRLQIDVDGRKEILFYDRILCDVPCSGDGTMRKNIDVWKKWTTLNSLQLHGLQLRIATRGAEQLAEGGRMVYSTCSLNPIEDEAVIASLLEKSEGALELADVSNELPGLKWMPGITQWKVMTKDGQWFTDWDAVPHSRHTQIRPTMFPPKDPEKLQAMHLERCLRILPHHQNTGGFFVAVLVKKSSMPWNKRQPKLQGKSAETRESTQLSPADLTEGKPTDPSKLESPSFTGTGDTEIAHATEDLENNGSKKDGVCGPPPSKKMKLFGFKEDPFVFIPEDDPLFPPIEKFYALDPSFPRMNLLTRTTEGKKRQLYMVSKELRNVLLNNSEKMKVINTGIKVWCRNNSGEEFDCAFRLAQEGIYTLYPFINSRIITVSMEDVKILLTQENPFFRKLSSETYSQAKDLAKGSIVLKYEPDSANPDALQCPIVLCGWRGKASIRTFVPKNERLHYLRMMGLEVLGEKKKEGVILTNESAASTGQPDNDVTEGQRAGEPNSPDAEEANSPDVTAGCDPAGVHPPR
Sequence of UniProt Q12769 (Q12769 whole entry, looked up): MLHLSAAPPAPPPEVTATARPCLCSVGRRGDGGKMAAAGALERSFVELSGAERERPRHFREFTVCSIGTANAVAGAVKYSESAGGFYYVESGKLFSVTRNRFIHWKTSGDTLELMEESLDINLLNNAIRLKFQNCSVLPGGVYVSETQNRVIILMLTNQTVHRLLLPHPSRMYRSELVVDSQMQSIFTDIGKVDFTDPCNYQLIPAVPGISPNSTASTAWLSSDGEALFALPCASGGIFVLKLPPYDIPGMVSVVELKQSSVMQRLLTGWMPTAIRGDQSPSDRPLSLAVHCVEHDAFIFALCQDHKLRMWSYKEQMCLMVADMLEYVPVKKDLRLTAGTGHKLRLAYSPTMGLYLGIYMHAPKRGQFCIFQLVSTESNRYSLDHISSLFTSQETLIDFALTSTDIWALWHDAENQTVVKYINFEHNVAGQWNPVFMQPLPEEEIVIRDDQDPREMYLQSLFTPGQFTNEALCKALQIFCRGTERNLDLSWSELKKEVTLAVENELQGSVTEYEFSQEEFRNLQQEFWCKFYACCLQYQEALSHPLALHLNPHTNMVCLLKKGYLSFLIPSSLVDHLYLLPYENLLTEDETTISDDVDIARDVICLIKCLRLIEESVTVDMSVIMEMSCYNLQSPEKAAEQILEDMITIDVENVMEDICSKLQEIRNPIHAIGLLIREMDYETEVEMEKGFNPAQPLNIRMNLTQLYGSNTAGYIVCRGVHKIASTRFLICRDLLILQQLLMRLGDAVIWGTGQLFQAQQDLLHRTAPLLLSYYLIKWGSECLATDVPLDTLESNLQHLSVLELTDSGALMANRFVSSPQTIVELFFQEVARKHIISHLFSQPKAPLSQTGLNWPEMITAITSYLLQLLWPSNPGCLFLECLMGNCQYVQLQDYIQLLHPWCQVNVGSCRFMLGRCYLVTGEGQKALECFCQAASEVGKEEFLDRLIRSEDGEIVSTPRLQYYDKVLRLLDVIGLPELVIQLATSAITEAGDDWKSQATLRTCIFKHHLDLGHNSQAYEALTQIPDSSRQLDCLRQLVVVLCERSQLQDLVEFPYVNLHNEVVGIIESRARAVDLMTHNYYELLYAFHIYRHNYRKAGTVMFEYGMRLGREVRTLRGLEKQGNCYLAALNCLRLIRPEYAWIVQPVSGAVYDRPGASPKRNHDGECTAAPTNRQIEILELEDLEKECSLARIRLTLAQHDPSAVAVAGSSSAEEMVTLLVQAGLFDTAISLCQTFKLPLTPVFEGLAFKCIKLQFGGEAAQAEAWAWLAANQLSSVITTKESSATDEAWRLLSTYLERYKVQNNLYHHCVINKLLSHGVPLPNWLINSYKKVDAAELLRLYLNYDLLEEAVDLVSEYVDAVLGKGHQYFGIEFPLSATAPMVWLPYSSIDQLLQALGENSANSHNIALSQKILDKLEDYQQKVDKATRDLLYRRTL
Sequence of UniProt Q9NQR4 (Q9NQR4 whole entry, looked up): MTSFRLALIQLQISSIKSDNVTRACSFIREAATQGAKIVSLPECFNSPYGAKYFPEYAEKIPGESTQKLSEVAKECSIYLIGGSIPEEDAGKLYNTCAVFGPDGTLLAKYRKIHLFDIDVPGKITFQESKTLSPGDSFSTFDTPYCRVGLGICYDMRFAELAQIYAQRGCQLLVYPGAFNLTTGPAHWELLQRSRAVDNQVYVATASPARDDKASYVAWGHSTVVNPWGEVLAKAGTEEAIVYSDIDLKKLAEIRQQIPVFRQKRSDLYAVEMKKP
Sequence of UniProt Q86UW6 (Q86UW6 whole entry, looked up): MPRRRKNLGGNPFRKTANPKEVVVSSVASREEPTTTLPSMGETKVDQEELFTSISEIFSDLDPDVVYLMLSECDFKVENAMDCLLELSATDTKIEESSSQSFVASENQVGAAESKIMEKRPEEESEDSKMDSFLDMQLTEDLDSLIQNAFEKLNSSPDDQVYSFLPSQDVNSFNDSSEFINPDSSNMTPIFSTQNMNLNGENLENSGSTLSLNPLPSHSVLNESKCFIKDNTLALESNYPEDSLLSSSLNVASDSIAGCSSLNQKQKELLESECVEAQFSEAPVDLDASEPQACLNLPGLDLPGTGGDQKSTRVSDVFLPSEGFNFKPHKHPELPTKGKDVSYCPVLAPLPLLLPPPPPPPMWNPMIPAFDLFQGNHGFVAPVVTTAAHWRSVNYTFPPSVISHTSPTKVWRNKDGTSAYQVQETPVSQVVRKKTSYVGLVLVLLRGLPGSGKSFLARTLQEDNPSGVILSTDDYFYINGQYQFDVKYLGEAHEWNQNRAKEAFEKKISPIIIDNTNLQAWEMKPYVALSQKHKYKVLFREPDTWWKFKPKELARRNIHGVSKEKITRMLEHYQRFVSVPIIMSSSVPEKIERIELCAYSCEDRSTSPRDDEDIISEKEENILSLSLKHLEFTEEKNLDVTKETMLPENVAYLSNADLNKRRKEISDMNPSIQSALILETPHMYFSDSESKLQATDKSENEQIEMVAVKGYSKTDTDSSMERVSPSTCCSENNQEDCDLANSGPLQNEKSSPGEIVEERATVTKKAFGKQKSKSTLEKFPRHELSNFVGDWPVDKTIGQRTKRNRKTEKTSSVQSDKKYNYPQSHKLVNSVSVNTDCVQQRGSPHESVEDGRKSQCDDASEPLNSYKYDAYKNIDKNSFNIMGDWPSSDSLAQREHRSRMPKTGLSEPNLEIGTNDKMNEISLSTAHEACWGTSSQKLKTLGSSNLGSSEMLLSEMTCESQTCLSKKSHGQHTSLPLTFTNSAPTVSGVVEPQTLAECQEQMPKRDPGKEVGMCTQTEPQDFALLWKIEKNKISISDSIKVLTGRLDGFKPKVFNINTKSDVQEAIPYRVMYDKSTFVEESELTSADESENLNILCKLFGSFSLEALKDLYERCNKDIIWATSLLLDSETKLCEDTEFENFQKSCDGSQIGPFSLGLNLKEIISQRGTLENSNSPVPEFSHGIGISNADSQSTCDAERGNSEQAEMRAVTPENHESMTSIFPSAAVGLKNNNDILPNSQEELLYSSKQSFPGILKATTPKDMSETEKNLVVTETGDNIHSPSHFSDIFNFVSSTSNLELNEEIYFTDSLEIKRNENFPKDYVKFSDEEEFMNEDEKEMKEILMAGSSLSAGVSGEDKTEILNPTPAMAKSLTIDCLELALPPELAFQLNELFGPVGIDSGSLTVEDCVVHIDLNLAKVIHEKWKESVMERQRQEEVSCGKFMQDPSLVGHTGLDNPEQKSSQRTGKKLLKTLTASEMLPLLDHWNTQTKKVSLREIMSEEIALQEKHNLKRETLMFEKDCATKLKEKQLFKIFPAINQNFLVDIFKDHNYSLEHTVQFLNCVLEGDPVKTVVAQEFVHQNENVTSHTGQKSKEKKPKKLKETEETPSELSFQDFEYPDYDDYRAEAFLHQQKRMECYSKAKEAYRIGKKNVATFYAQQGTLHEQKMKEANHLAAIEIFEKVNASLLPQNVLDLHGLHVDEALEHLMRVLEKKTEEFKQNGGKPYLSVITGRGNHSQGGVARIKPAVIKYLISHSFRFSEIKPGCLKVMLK
Sequence of UniProt P00156 (P00156 whole entry, looked up): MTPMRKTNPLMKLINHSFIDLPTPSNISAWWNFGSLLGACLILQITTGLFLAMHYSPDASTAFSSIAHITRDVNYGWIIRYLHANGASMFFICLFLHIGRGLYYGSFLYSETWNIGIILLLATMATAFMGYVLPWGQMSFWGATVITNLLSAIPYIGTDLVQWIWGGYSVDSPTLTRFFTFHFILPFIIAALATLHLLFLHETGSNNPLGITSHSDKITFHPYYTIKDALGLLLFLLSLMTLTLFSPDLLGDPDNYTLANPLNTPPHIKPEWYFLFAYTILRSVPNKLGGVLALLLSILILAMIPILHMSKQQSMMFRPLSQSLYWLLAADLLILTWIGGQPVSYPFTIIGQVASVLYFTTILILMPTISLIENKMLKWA

Row | Target | log2 fold change (ibrutinib) | log2 fold change [1] | log2 fold change (ralimetinib) | log2 fold change [2] | log2 fold change [3] | log2 fold change [4] | log2 fold change [5] | log2 fold change [6] | log2 fold change [7] | log2 fold change [8] | log2 fold change (vemurafenib) | log2 fold change [9] | log2 fold change (barasertib) | log2 fold change [10] | log2 fold change (volasertib) | log2 fold change [11] | log2 fold change [12] | log2 fold change [13] | log2 fold change (saracatinib) | log2 fold change (sotrastaurin)
1 | NCOR1 (UniProt O75376) | 0.002 | 0.015 | 0.021 | -0.033 | 0.014 | 0.026 | -0.026 | 0 | -0.006 | -0.005 | -0.005 | -0.01 | 0.018 | 0.043 | 0.002 | -0.014 | -0.002 | -0.033 | 0.006 | 0.006
2 | NSUN2 (UniProt Q08J23) | 0.014 | 0.011 | 0.023 | 0.015 | 0.006 | 0.008 | 0.006 | -0.035 | 0.033 | 0.017 | 0.028 | 0.004 | -0.006 | -0.032 | 0.004 | 0.037 | 0.081 | -0.022 | 0.006 | 0.005
3 | N4BP2 (UniProt Q86UW6) | 0.094 | -0.041 | 0.038 | -0.053 | 0.047 | 0.03 | -0.011 | -0.005 | -0.034 | -0.027 | -0.001 | 0.052 | -0.018 | 0.029 | -0.014 | 0 | -0.336 (active) | 0.029 | 0.018 | 0.05
4 | PARP14 (UniProt Q460N5) | 0.029 | -0.051 | -0.03 | 0.015 | 0.074 | 0.049 | 0.011 | -0.007 | 0.002 | -0.135 | 0.067 | 0.062 | 0.038 | 0.007 | 0.001 | 0.003 | -0.08 | 0.075 | 0.119 | -0.058
5 | NIT2 (UniProt Q9NQR4) | 0.026 | 0.014 | -0.038 | -0.041 | 0.014 | 0.017 | 0.014 | 0.017 | 0.019 | 0 | -0.003 | 0.005 | -0.008 | 0.005 | -0.004 | -0.004 | 0.02 | -0.013 | -0.008 | -0.012
6 | MSH6 (UniProt P52701) | 0.001 | 0.022 | 0.024 | 0.003 | 0.027 | -0.01 | -0.01 | -0.002 | 0.057 | 0.003 | 0.024 | 0.028 | 0.021 | -0.109 | -0.061 | 0.044 | -0.035 | -0.041 | -0.003 | 0.047
7 | NUP160 (UniProt Q12769) | 0.063 | -0.007 | 0.062 | 0.017 | -0.021 | 0.01 | 0.005 | 0.012 | -0.021 | 0.001 | -0.039 | 0.02 | 0.052 | -0.106 | -0.105 | 0.043 | 0.057 | -0.058 | 0.043 | -0.01
8 | MTA1 (UniProt Q13330) | -0.018 | -0.025 | 0.001 | 0.006 | -0.007 | -0.004 | 0 | -0.008 | 0.034 | -0.018 | -0.022 | 0.011 | 0.008 | -0.005 | -0.007 | -0.003 | 0.013 | -0.061 | 0.018 | 0.036
9 | MVB12A (UniProt Q96EY5) | 0.049 | 0.009 | -0.008 | 0.001 | -0.003 | -0.015 | 0.033 | -0.015 | 0.043 | 0.02 | -0.017 | 0.005 | -0.04 | 0.094 | -0.001 | 0.03 | 0.009 | -0.001 | 0.015 | 0.01
10 | PANK4 (UniProt Q9NVE7) | 0.039 | 0.001 | 0.023 | -0.008 | 0.036 | -0.01 | -0.024 | -0.001 | -0.005 | -0.005 | 0.026 | 0.011 | 0.054 | -0.051 | -0.091 | 0.003 | -0.136 | 0.077 | 0.001 | 0.012
11 | MRPS18A isoform 2 (UniProt Q9NVS2) | -0.015 | 0.006 | -0.015 | -0.002 | -0.046 | 0.034 | -0.131 | 0.016 | 0.043 | -0.003 | 0.073 | 0.03 | 0.037 | 0.073 | -0.019 | -0.04 | 0.306 (active) | -0.121 | -0.042 | 0.036
12 | OPA1 isoform 2 (UniProt O60313) | -0.001 | 0.006 | -0.004 | -0.036 | -0.035 | 0.031 | 0.026 | 0.024 | 0.046 | 0.02 | 0.022 | 0.029 | 0.024 | -0.057 | -0.033 | 0.037 | -0.016 | -0.192 | 0.007 | 0.014
13 | OAT (UniProt P04181) | -0.007 | 0.013 | 0.009 | 0.002 | 0 | -0.045 | -0.018 | -0.006 | 0.034 | -0.009 | 0.066 | 0.003 | -0.012 | -0.019 | -0.014 | -0.006 | -0.119 | 0.014 | -0.004 | -0.024
14 | MT-CYB (UniProt P00156) | 0.133 | -0.055 | 0.001 | -0.064 | -0.094 | 0.03 | -0.107 | 0.039 | -0.093 | 0.198 | 0.004 | -0.03 | -0.054 | 0 | 0.056 | -0.097 | -0.993 (active) | 0.521 (active) | 0.047 | 0.027
15 | PAK4 (UniProt O96013) | 0.049 | 0.372 | -0.016 | -0.001 | -0.102 | 0.023 | -0.087 | -0.064 | -0.012 | 0.034 | -0.016 | -0.06 | -0.005 | -0.131 | -0.134 | 0.259 | 0.02 | 0.3 | -0.018 | 0.063
16 | NARF (UniProt Q9UHQ1) | 0.004 | 0.044 | -0.007 | -0.013 | -0.013 | -0.007 | -0.011 | -0.013 | -0.008 | -0.113 | 0.035 | 0.035 | 0.028 | 0.011 | 0.135 | -0.025 | -0.055 | 0.014 | 0.023 | 0.049
